An excerpt weighted towards active compounds, which were near 11% of everything screened.
PLK1 PBD inh: inhibitors of human PLK1 polo-box domain binding | AID 720504 | Plk1 PBD binding of FITC phosphopeptide, fluorescence polarization | P53350 | Potency, µM, without a hit: max response, negative = inhibition, actives largely listed as inhibitors | hit rate 2.8% among 360,000; also: series mostly up to about 57 µM; % is scaled to controls: 0 for no effect and ±100 for the full control effect; nearly all actives have a fitted effect of over 65% in size
Target sequence (P53350 whole entry, looked up, the tested form may be a part): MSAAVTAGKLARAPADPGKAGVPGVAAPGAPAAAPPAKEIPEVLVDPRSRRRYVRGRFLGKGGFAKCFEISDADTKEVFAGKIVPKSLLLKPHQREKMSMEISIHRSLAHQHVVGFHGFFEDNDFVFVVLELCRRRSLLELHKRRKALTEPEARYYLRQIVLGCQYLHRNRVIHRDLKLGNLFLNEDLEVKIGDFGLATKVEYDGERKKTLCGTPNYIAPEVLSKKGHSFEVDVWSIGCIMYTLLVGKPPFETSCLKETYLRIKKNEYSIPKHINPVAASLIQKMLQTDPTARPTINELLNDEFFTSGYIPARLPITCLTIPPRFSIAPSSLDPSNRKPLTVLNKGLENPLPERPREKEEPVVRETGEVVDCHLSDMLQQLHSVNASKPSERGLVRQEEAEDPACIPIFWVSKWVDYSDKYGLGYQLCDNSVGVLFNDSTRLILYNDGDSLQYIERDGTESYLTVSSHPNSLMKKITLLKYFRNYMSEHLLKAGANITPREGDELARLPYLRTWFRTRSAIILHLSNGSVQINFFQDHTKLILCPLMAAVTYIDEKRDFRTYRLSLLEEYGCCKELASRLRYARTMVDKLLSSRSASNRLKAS
BAZ2B block: inhibitors of human BAZ2B bromodomain; Q9UIF8; hit rate 4.4% among 360,000; Potency, µM (highest dose often 114 µM), for inactives: at the highest dose activity change, negative = inhibition, usual class: inhibitors; AlphaScreen BAZ2B-H3K14Ac peptide displacement; also: % is scaled to controls: 0 for no effect and ±100 for the full control effect; nearly all actives have a fitted effect of over 60% in size
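BAZ2B 50 nM plus b-H3(5-23)K14Ac 50 nM, PBS pH 7.4/0.01% Tween-20, 30 min RT; compound added (max 110 uM), 30 min RT; streptavidin donor/Ni-chelate acceptor beads 10 ug/mL final, 20 min dark; AlphaScreen read.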
G9a inh: inhibitors of human histone lysine methyltransferase G9a; Q96KQ7; Potency, µM (top dose mostly 102 µM), for the others: top-dose activity, negative = inhibition, actives largely listed as inhibitors; hit rate 8.8% among 350,000; G9a H3K9 monomethylation, AlphaScreen, 2 h; also: % is scaled to controls: 0 for no effect and ±100 for the full control effect; nearly all actives have a fitted effect of over 75% in size
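Enzyme 20 nM + cpd, 15 min RT; add b-H3K9 pep 500 nM / SAM 20 uM; 2 h RT; anti-H3K9me1 Ab 0.5 ug/mL + SA donor / anti-rabbit acceptor beads 20 ug/mL each, 10 min; AlphaScreen read.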
JMJD2A Tudor inh: JMJD2A Tudor domain (human) inhibition; O75164; AlphaScreen JMJD2A-Tudor / H3K4me3 peptide binding; Potency, µM (series often up to 114 µM), for inactives: at the highest dose activity change, negative = inhibition, actives largely listed as inhibitors; hit rate 4.4% among 390,000; AID 504339; also: % is scaled to controls: 0 for no effect and ±100 for the full control effect; nearly all actives have a fitted effect of over 50% in size
VDR inh: inhibitors of human vitamin D receptor. P11473. VDR-SRC2-3 peptide fluorescence polarization, 2 h. Potency, µM, inactives show max response, negative = inhibition, hits mostly inhibitors. hit rate 0.93% among 400,000. AID 504847; also: % is scaled to controls: 0 for no effect and ±100 for the full control effect
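Measured by FP: displacement of SRC2-3 coactivator peptide from VDR by library compounds, following a two-hour ambient incubation.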
HP1b chromo inh: HP1-beta chromodomain-methylated histone interaction inhibition; P83916; AlphaScreen HP1-beta / biotin-H3K9me3 peptide binding; Potency, µM (titrated, usually from 114 µM), for inactives: at the top dose activity change, negative = inhibition, usual class: inhibitors; hit rate 0.56% among 390,000; also: nearly all actives have a fitted effect of over 70% in size
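AlphaScreen: HP1-beta (50 nM) preformed 30 min with biotin-H3(1-18)K9me3 peptide (50 nM) in PBS pH 7.4, 0.01% Tween-20. Compound added for 30 min at RT, then streptavidin donor/nickel chelate acceptor beads (10 ug/mL) for 30 min.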
An asterisk follows results filed as active; ? = inconclusive; . = not tested or not shown; [ ] = another dose, or the depositor's remark. Calls follow the shape of the dose curve; as a rule, active = well fitted curve in the direction sought with a large enough effect; inconclusive = small, poorly fitted or top-dose-only effect, or another doubt; inactive = no such curve, though single readings can be large; an effect the other way counts as inactive or inconclusive. Potency is read from the fitted curve at half-maximal effect.

SMILES | PLK1 PBD inh | BAZ2B block | G9a inh | JMJD2A Tudor inh | VDR inh | HP1b chromo inh
CN(C)c1cccc(NC(=O)c2cccc3ccccc23)c1 | -9% | 28µM* | 32µM* | 22µM* | -15% | 50µM*
CCC(CO)Oc1cc(NC(=O)c2ccc(F)cc2)c2ncn(C(C)C)c2c1 (stereo not drawn) | ? | -1% | 7%[0.501 µM] | 50µM* | ? | 4%
S=C(NCCCN1CCOCC1)Nc1ccc(Nc2ccccc2)cc1 | ? | ? | 45µM* | -25% | 19% | -11%
O=C(CN1N=C(c2ccc(Cl)cc2)CCC1=O)NCCN1CCc2ccccc2C1 | 4% | 8% | 3%[59 µM] | 3% | 5% | 19%
NC(=O)c1c(NC(=O)Cn2cc([N+](=O)[O-])cn2)sc2c1CCCC2 | -4% | -23% | ? | -14% | -4% | 16%
CC(C)(C)Cc1nnc(NC(=O)Cc2ccc([N+](=O)[O-])cc2)s1 | 5.3µM* | 3% | 10µM* | ? | ? | ?
COc1ccc(OCC(O)CN2CCN(c3ncccn3)CC2)cc1 (stereo not drawn) | -6% | 4% | 16%[59 µM] | 1% | -12% | 35%
COc1ccccc1NS(=O)(=O)c1cc(NC(=O)c2cc(=O)[nH]c3ccccc23)ccc1N1CCOCC1 | -13% | -23% | 0%[12.7 µM] | ? | 7% | 15%
CN(C)c1ccc(NC2=C(Cl)C(=O)c3ccccc3C2=O)cc1 | -18% | 2.5µM* | 2.2µM* | 6.3µM* | -22% | 5µM*
O=C(CN1CCN(c2ccc(O)cc2)CC1)NC(c1ccccc1)c1ccccc1 | -19% | ? | 7.9µM* | 50µM* | 9% | ?
O=C(Oc1ccc(N(Cc2cccs2)C2=NS(=O)(=O)c3ccccc32)cc1)c1ccco1 | -4% | 4% | -3%[59 µM] | -12% | 9% | 30%
CN(C)c1ccc(CN(C(=O)/C=C/c2ccco2)C2CCS(=O)(=O)C2)cc1 (stereo not drawn) | -11% | ? | . | ? | 0% | -12%
CCOc1ccc(N(C)S(=O)(=O)c2c[nH]c(C(=O)OC)c2)cc1 | 5% | -15% | 0% | -6% | -25% | 21%
Brc1ccc([C@H]2CN3CCSC3=N2)cc1 | 2% | . | ? | 6.3µM* | -28% | ?
CCc1ccc(S(=O)(=O)c2nnn3c2nc(NCCNC(C)=O)c2cc(Cl)ccc23)cc1 | . | -1% | 9%[59 µM] | -8% | 0% | 21%
COc1ccc(NC(=O)C2C3C=CC4(O3)C2C(=O)N(CCN2CCCCC2)C4C(=O)NC2CCCCC2)cc1 (stereo not drawn) | -1% | 5% | 24% | -13% | 0% | 5%
Cc1ccc(O)c(CO)n1 | -11% | 5% | 11% | -10% | -16% | -4%
COc1cccc(C2c3[nH]c4ccccc4c3CCN2Cc2cnn(C)c2)c1 (stereo not drawn) | -6% | ? | . | ? | 3% | -12%
Cc1no[n+]([O-])c1COc1ccc(/C=C(\C#N)C(N)=O)cc1 | 21µM* | -8% | ? | -27% | ? | -11%
CCC1Nc2ncnc(N3CCOCC3)c2N(Cc2ccc(OC)cc2)C1=O (stereo not drawn) | 27µM* | . | . | 56µM* | 79µM* | 29%
CCCSc1ncnc2c1c(-c1ccccc1)cn2-c1ccccc1OC | . | 11% | -2%[59 µM] | 1% | -19% | 40%
COc1ccc(/C=C/C(=O)c2cc(Cl)ccc2O)c(OC)c1 | 5% | 25µM* | . | ? | 2% | ?
COc1cccc(CNC(=O)CCNS(=O)(=O)c2ccc(Br)s2)c1 | 27µM* | 4% | -6%[59 µM] | ? | ? | 3%
CC(C)C/C(O)=C/c1nc2cc(Cl)ccc2oc1=O | -7% | ? | 35µM* | ? | -8% | 16%
O=C(Nc1ccc(NC(=O)c2cccs2)cc1)c1ccco1 | -3% | 8% | 17%[59 µM] | -15% | 1% | 27%
SMILES | PLK1 PBD inh | BAZ2B block | G9a inh | JMJD2A Tudor inh | VDR inh | HP1b chromo inh
Cc1ccc(NC(=O)NC(=O)COC(=O)c2ccc(O)cc2O)c(C)c1 | 5% | . | . | . | . | .
CCN(CC)S(=O)(=O)c1ccc2c(c1)N(CC(=O)Nc1c(C)cccc1C)C(=O)C1CCCN21 (stereo not drawn) | . | 2% | -1%[59 µM] | -12% | -1% | 29%
CCOc1ccc(N2C(=O)c3cccnc3C2Nc2ccc(C)c(C)c2)cc1 (stereo not drawn) | -1% | -31% | 89µM* | -20% | 0% | 3%
CC(NC(=O)c1ccc(S(=O)(=O)N(C)C)cc1)c1ccccc1 (stereo not drawn) | ? | -5% | 4%[12.7 µM] | 79µM* | -8% | -15%
Cc1ccnc(NC(=O)c2cccc(S(=O)(=O)Nc3ccc(C)cc3C)c2)c1 | -18% | . | . | -24% | 5% | 1%
C/C(C/C(C)=C1/SC(=S)NC1=O)=C1\SC(=S)NC1=O | 19µM* | -16% | 28µM* | ? | ? | ?
CC(C)C(C(=O)NCC1CCCO1)N(C(=O)CNS(=O)(=O)c1ccccc1)C1CCCCC1 (stereo not drawn) | 1% | 0% | 10% | -4% | -1% | -14%
CN1N=C(C(=O)N=c2sc3ccccc3n2C)CCC1=O | -14% | . | . | -2% | 12% | 34%
O=C(CSc1cn(CC(=O)N2CCCC2)c2ccccc12)Nc1ccccc1C(F)(F)F | . | -12% | -4%[59 µM] | -17% | 9% | 39%
O=C(CSc1nnc(-c2ccco2)n1Cc1ccco1)NCc1ccccc1 | -6% | -5% | -48%[59 µM] | -12% | 1% | 24%
CN1CCN(C(=S)NC(=O)c2ccc(Cl)cc2)CC1 | 27µM* | 56µM* | 28µM* | ? | -8% | ?
COc1ccc(-n2c(SCC(=O)Nc3ccc(C(N)=O)cc3)nc3ccccc3c2=O)cc1OC | -7% | -28% | 50µM* | -21% | -6% | -13%
COc1ccc(C2/C=C\CC(NC(=O)OCC3c4ccccc4-c4ccccc43)CC(=O)N2Cc2cccc(F)c2)cc1 (stereo not drawn) | . | . | ? | . | -7% | .

Screening data deposited in PubChem by National Center for Advancing Translational Sciences (NCATS).
